Source: PubChem (National Center for Advancing Translational Sciences (NCATS))
Rows were chosen to be rich in hits. Some 7.3% of all compounds tested hit in one or more screens of this group.
Rab9 promoter act – activators of Rab9 promoter | 320,000 tested, 2.8% active | AID 485297 | Huh7 Rab9 promoter-luciferase reporter, luminescence, 24 h | Potency, µM (top dose mostly 9.22 µM), without a hit: at the highest dose activation, negative = inhibition, usual class: activators; further: % of control where 0% means no effect; nearly all actives have a fitted effect of over 60% in size
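Huh7 cells stably carrying Rab9 promoter–luciferase reporter, plated 1500 cells/well, compound added after 2 h and incubated 24 h at 37 °C; luciferase luminescence then read after 10 min with detection reagent.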
KinaseGlo FLuc – counter-screen: inhibitors of Kinase-Glo firefly luciferase. Q27757. Kinase-Glo luciferase, ATP luminescence, 8 min. Potency, µM (series often up to 38.3 µM), for the others: at the top dose activity change, negative = inhibition, hits mostly inhibitors. 200,000 tested, 0.28% active. AID 1379; further: on the % scale 0 is the no-effect control and ±100 the full control effect; nearly all actives have a fitted effect of over 60% in size
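Kinase-Glo luciferase light output from ATP and luciferin was measured with 10 uM ATP, within the enzyme's linear range. Buffer: 50 mM imidazole pH 7.2, 50 mM KCl, 7 mM MgCl2, 0.01% Tween 20, 0.05% BSA; luminescence read after 8 min at ambient temperature.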
SMN2 splice enh – increases expression of the SMN2 splice variant; 210,000 tested, 2.8% active; HEK293 SMN2-luciferase splicing reporter, luminescence, 30-36 h; Potency, µM (highest dose often 46.1 µM), without a hit: at the top dose activity change, positive = activation, hits mostly activators; further: % of control where 0% means no effect; nearly all actives have a fitted effect of over 55% in size
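qHTS luciferase splicing reporter: luminescence rises when SMN2 exon 7 is included in transfected HEK293 cells. Compound exposure lasted 30-36 h at 37C, with 4.5 mM final sodium butyrate as control, followed by a ONE-Glo read.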
NPC1 promoter act – activates the NPC1 promoter. Potency, µM (doses to about 9.22 µM), without a hit: at the highest dose activation, most hits filed as activators. AID 485313. 320,000 tested, 2.4% active. Huh7 NPC1 promoter luciferase reporter, 24 h; further: % of control where 0% means no effect; nearly all actives have a fitted effect of over 60% in size
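In 1536-well qHTS, Huh7 cells harboring an NPC1 promoter–luciferase construct received compound for 24 h; activation was quantified by luminescence following luciferase reagent addition.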
FLuc counter – inhibits or activates purified firefly luciferase, miR-21 counter-screen. P08659. purified FLuc, Km substrates, luminescence inhibition. Potency, µM (series often up to 57.5 µM), without a hit: at the top dose activity change, negative = inhibition, hits mostly inhibitors. 360,000 tested, 6.9% active. AID 588342;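 further: plate controls were vehicle for no effect and reference inhibitor for full effect; nearly all actives have a fitted effect of over 55% in size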
Target sequence (P08659 whole entry, looked up): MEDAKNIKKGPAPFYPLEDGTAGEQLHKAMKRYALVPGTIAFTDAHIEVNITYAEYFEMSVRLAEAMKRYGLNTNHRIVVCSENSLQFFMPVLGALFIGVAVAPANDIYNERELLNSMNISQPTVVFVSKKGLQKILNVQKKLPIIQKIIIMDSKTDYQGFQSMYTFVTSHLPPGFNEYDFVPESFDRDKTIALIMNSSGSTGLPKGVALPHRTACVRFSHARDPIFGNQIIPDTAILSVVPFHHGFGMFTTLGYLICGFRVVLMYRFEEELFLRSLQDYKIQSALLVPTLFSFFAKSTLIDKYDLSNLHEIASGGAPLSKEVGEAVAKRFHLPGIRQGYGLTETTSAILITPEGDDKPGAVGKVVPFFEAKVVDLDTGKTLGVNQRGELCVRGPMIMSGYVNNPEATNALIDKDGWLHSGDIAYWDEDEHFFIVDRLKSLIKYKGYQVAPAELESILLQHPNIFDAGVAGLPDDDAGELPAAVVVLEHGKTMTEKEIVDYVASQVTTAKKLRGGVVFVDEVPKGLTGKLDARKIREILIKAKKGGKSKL
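Purified P. pyralis luciferase, 10 nM final, with Km-level 10 uM D-luciferin and 10 uM ATP in 50 mM Tris acetate pH 7.5, 10 mM Mg acetate, 0.01% Tween-20, 0.05% BSA; 6-point qHTS titration about 60 µM downward; luminescence read.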
An asterisk follows results filed as active; ? = inconclusive; . = not tested or not shown; [ ] = another dose, or the depositor's remark. The call rests on the fitted dose curve; in most records, active means well fitted curve in the direction sought with a large enough effect; inconclusive means small, poorly fitted or top-dose-only effect, or another doubt; inactive means no such curve, though single readings can be large; an effect the other way counts as inactive or inconclusive. Potency means the concentration at half of the fitted maximal effect.

SMILES	Rab9 promoter act	KinaseGlo FLuc	SMN2 splice enh	NPC1 promoter act	FLuc counter
CC1=C(C(=O)Nc2cccnc2)C(c2ccccc2)n2nc(SCc3ccccc3F)nc2N1 (centres undefined)	.	.	1.6%	.	-3.2%
COc1cc(OC)c(NC(=O)C(c2ccccc2)N2Cc3ccccc3C2=O)cc1Cl (centres undefined)	.	.	.	.	0.4%
COc1cc2[nH]c(=O)n(CCCCCC(=O)N3CCN(c4ccc(Cl)cc4)CC3)c(=O)c2cc1OC	.	.	-5.8%	.	-11.7%
O=c1sc(Nc2ccccc2)nc2ccsc12	?	-3.0%	0.9%	7.0%	12µM*
COc1ccc(NC(=O)c2scc(S(=O)(=O)C(C)C)c2N)cc1	1.12µM*	.	.	2.51µM*	6.01µM*
CS(=O)(=O)NCCc1csc2nc(-c3ccccc3)nn12	.	.	.	.	1.8%
O=C(NC(=S)Nc1ccc2[nH]ncc2c1)c1ccccc1	?	-6.4%	21.6%	?	?
O=C(CSc1nnc(-c2ccncc2)o1)N1CCCCCC1	1.1%	1.7%	-12.2%	-3.2%	5.9%
NC(=O)c1ccccc1NC(=O)CN1CCCCCC1	0.3%	.	.	18.3%	3.8%
O=C(CSc1nnc(NC(=O)c2ccc(F)cc2F)s1)NC1CCCC1	?	.	.	?	4.26µM*
Cn1c(NC(=O)CCC2CCCCC2)cc(=O)n(C)c1=O	1.41µM*	2.0%	11.2µM*	3.98µM*	5.36µM*
Cc1cccc(NC(=O)CSc2nc(-c3cccs3)cc(C(F)(F)F)c2C#N)c1C	.	.	-13.2%	.	1.2%
NC(=O)c1ccc(-c2noc(-c3cccc(Cl)c3)n2)cc1	?	.	.	2.51µM*	?
CCOC(=O)c1c(C)[nH]c(C)c1S(=O)(=O)NCC(=O)Nc1cccc(C(F)(F)F)c1	.	.	.	.	-6.3%
COc1ccc2nc(-c3cccc(N)c3)[nH]c2c1	2.51µM*	12.6µM*	.	1.58µM*	2.39µM*
Cc1ccc(-c2nn3c(C)nnc3c3ccccc23)cc1S(=O)(=O)NC(C)(C)CO	-11.5%	-1.8%	?	-6.7%	4.9%
COc1ccccc1NC(=O)CC(C)n1nc(C)cc1C (centres undefined)	.	.	.	.	-1.9%
CCOc1ccccc1-n1nnc(S(=O)(=O)c2ccc(C)cc2)c1N	.	.	-24.4%	.	2.2%
O=C(Cc1ccccc1)N/N=C/c1ccccc1OCc1ccc(Cl)cc1	3.2%	0.0%	7.2%	13.0%	-11.2%
Cc1ccc2c(c1)C(=O)OC(C(=O)Nc1ncc(Cc3ccc(C(C)C)cc3)s1)C2 (centres undefined)	.	.	7.5%	.	2.6%
O=C(NCC(c1ccccc1)c1ccccc1)c1nn(-c2ccccc2Cl)nc1CO	.	.	-78.3%	.	-1.8%
COc1ccc(-c2c(C)nc3c(-c4ccsc4)cnn3c2N)cc1	0.251µM*	.	.	0.316µM*	0.601µM*
Cc1cc2nc(-c3ccc(SCc4ccc(C#N)cc4)nc3)[nH]c2cc1C	-2.6%	-0.9%	-25.8%	-2.6%	5.36µM*
COc1cc(/C=C/c2nc3ccc([N+](=O)[O-])cc3s2)ccc1OCC(=O)O	-6.2%	.	.	-2.4%	2.69µM*
CCC(=O)c1ccc(OCC(=O)O)cc1	0.8%	10.6%	-14.9%	1.4%	-3.6%
SMILES	Rab9 promoter act	KinaseGlo FLuc	SMN2 splice enh	NPC1 promoter act	FLuc counter
CCc1ccc(NC(=O)CC2C(=O)N(c3cccc(OC)c3)C(=O)N2C2CCCC2)cc1 (centres undefined)	.	.	.	.	-4.1%
CCCCn1c(N)c(N(CC(C)C)C(=O)CSc2n[nH]c(-c3ccc(C)cc3)n2)c(=O)[nH]c1=O	0.4%	.	.	1.0%	10.7µM*
O=C(CSc1nc2ccccc2s1)c1ccc(O)cc1O	0.0%[1.84 µM]	.	.	?	13.5µM*
COc1cc(NC(=O)Nc2cccc3cccnc23)cc(OC)c1OC	6.6%	.	.	-2.0%	19µM*
Nc1nc2ccc(C(=O)N3CCCCC3)cc2s1	0.1%	.	.	1.3%	-11.2%
Cc1c(Cc2ccccc2)c(=O)oc2cc(OCC(=O)N3CCC(C(=O)O)CC3)ccc12	-5.7%	.	.	0.1%	21.3µM*
Cn1c(=O)c(/C=C/c2ccc(F)cc2)nc2ccccc21	-29.9%	-3.8%	.	-30.3%	6.75µM*
Cc1cc2nc(C3CCN(C(=S)NCC(C)C)CC3)[nH]c2cc1C	-0.9%	-7.9%	-3.1%	0.2%	16.9µM*
O=C(CN1C(=O)CSc2ccc(S(=O)(=O)N3CCCC3)cc21)NCc1ccc(Cl)cc1	.	.	.	.	-16.8%
O=C1CCCC(O)=C1N=Nc1cccc(C(=O)O)c1	2.24µM*	-10.4%	?	3.55µM*	8.49µM*
COc1ccc(NC(=O)CN(C)C(=O)c2cc(-c3ccco3)nc3ccccc23)cc1	-1.1%	.	.	-3.1%	16.9µM*
CC(=O)c1ccc2c3c(cccc13)C(=O)N(CCc1ccccc1)C2=O	3.98µM*	-2.3%	.	3.98µM*	10.7µM*
CCOc1ccc(NC(=O)c2ccc(NC(=O)COC(=O)Cc3ccc(OC)cc3)cc2)cc1	2.51µM*	-0.3%	11.2µM*	3.55µM*	-0.5%
Cc1nc(C)c(-c2csc(Nc3ccc(S(N)(=O)=O)cc3)n2)s1	-1.6%	.	.	-7.9%	-3.9%
S=C(Nc1ccc2c(c1)OCO2)Nc1ccc2c(c1)OCO2	6.9%	-1.9%	9.2%	4.5%	?
Nc1ccc(-c2c3ccccc3nc3ccccc23)cc1	1.2%	.	.	1.0%	-0.7%
CCC1CCCCN1C(=O)COC(=O)c1n[nH]c2ccccc12 (centres undefined)	13.7%	-0.1%	-4.3%	7.7%	?
CC(=O)Nc1cccc(C(=O)/C=C/c2ccc(C)cc2)c1	-5.6%	-1.3%	-3.6%	0.3%	4.78µM*
Nc1ccccc1S[C@@H](C[N+](=O)[O-])c1ccc2c(c1)OCO2	.	-6.9%[7.66 µM]	-3.5%[9.22 µM]	.	.
Cc1ccc(-c2nc3cc(C(C)C)ccc3o2)cc1NC(=O)c1cc2ccccc2o1	.	.	-8.2%	.	2.39µM*
CC(C)CNS(=O)(=O)c1cc(C(=O)OCC(=O)c2ccc3c(c2)OCCO3)c(Cl)cc1Cl	-14.2%	2.2%	-8.2%	-1.0%	12µM*
O=C(O)Cc1sc(-c2ccc(Cl)cc2)nc1-c1ccccc1	-0.8%	-2.1%	21.3%	3.7%	16.9µM*
Cc1ccccc1-c1cn(-c2ccccc2)c(=S)[nH]1	-2.3%	.	.	0.7%	-2.8%
Cc1cc(C)n(-c2nnc(NCc3ccc(Cl)cc3)nn2)n1	3.9%	-1.5%	-37.7%	-5.4%	-15.2%
COc1cc(/C=C2/SC(=O)NC2=O)ccc1OC(=O)c1ccco1	9.5%	.	.	-0.4%	16.9µM*
CCCCNC(=O)Cn1c(=O)cc(C)c2c(C)nn(-c3ccc(CC)cc3)c21	.	.	.	.	-1.0%
Cc1nc(N)sc1-c1csc(Nc2ccccn2)n1	1.58µM*	-7.1%	8.91µM*	2.24µM*	6.75µM*
O=C(Nc1ccccc1C(=O)OCc1cc(=O)n2ccsc2n1)c1ccc(Cl)cc1	.	.	.	.	-2.2%
CCc1nc2nc(C)c(NS(=O)(=O)c3ccc(C(C)(C)C)cc3)c(=O)n2[nH]1	.	.	11.0%	.	?
